Compounds with a hit are over-represented: about 6.4% of the library has one in this group of screens.
VP16 counter: VP16 counterscreen qHTS for inhibitors of ROR gamma transcriptional activity; 310,000 compounds, 3.5% hits; AID 2546, 2010; Potency, µM (top dose mostly 53.6 µM), for the others: top-dose activity, negative = inhibition, hits mostly inhibitors; Drosophila S2 Gal4-VP16 UAS-luciferase, luminescence, 20 h;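 note: Gal4-VP16 expression switched on by copper sulfate through the metallothionein promoter; nearly all actives have a fitted effect of over 50% in size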
Luc counter: Counterscreen for Luciferase (Kinase-Glo TM) Inhibition. Luciferin 4-monooxygenase (Photuris pensylvanica), Q27757. Kinase-Glo luciferase, ATP luminescence, 8 min. Potency, µM (highest dose often 38.3 µM), inactives show at the highest dose activity change, negative = inhibition, actives largely listed as inhibitors. 200,000 compounds, 0.28% hits. AID 1379, 2008; note: nearly all actives have a fitted effect of over 60% in size
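Substrate mix (final 50 mM imidazole pH 7.2, 50 mM KCl, 7 mM MgCl2, 10 uM ATP, 0.01% Tween 20, 0.05% BSA) plus pin-tool compound, then Kinase-Glo detection mix; 8 min ambient, luminescence read.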
RORgamma inh: qHTS for inhibitors of ROR gamma transcriptional activity | Drosophila S2 Gal4-RORgamma UAS-luciferase reporter, 20 h | Potency, µM (titrated, usually from 53.6 µM), without a hit: at the highest dose activity change, negative = inhibition, usual class: inhibitors | 310,000 compounds, 5.4% hits | AID 2551, 2010; note: nearly all actives have a fitted effect of over 60% in size
Target sequence (P51450 whole entry, looked up, the tested form may be a part): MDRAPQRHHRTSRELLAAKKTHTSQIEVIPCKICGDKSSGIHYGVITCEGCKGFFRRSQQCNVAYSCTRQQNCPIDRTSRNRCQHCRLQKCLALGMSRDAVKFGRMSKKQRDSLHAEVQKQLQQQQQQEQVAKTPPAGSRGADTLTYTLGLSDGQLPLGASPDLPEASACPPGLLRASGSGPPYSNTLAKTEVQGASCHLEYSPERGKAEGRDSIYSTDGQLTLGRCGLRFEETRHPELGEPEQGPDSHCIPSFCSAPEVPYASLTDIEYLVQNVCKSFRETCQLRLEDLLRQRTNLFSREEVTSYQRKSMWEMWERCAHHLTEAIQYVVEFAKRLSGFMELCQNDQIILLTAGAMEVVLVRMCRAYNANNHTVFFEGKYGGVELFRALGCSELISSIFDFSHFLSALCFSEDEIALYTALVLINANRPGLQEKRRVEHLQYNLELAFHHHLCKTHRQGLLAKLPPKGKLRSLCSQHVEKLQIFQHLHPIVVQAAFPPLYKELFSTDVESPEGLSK
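Drosophila S2 cells stably expressing Gal4-DBD/mouse RORγ fusion under metallothionein promoter plus UAS-luciferase; compound 1 h, then 700 uM CuSO4 induction for 20 h at ambient temperature; inhibition read as reduced luminescence.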
Numbers without * were called inactive; [ ] = dose if it differs, or a comment. Calls come from the whole dose curve; as a rule, active = well fitted curve in the direction sought with a large enough effect; inconclusive = small, poorly fitted or top-dose-only effect, or another doubt; inactive = no such curve, though single readings can be large; an effect the other way counts as inactive or inconclusive. % is set by controls: 0 for no effect and ±100 for the full control effect; potency is the fitted concentration of half-maximal effect.

`COc1ccc(/C=C/C(=O)c2cc3c(cc2N)OCO3)cc1` gave VP16 counter 4%, Luc counter inconclusive and RORgamma inh -2%.
Screening CCOc1cc(C(=O)N=c2sccn2C)cc(Br)c1OC returned VP16 counter 1% and RORgamma inh 39%.
Screening COc1ccccc1C(C[N+](=O)[O-])c1c(N)n(C)c(=O)n(C)c1=O (centres undefined) returned VP16 counter 14µM* and RORgamma inh inconclusive.
`Cc1ccc(S(=O)(=O)N(CC2CO2)c2cc(Cl)ccc2Cl)cc1` (centres undefined) gave VP16 counter 6% and RORgamma inh -3%.
For Cc1ccc(-c2cc(-c3n[nH]c(=S)n3C)c3ccccc3n2)cc1 the results were VP16 counter -14%, Luc counter -5% and RORgamma inh 1.3µM*.
`COc1ccccc1NS(=O)(=O)c1cccc(C(=O)N/N=C/c2ccc3c(c2)OCCO3)c1` gave VP16 counter -5%, Luc counter 0% and RORgamma inh -7%.
`COC(=O)C1=C(C(=O)OC)[C@@H]2N(Cc3ccccc3)c3ccccc3[C@@]23C[C@@H](C(=O)OC)N(C(=O)c2ccco2)C3=N1` gave Luc counter 1%[7.66 µM].
Screening C[C@@H]1C[C@](C)(C(=O)c2ccco2)C=C1c1ccco1 returned VP16 counter 3%, Luc counter -1% and RORgamma inh 4%.
Screening CC(=O)NN1C(=O)c2ccccc2NC1c1ccoc1 (centres undefined) returned VP16 counter -4%, Luc counter 1% and RORgamma inh -6%.
For O=C(Nc1cccc2cccnc12)c1cccc2ccccc12 the results were VP16 counter -4%, Luc counter 1% and RORgamma inh -5%.
Screening O=C1CCc2cc(S(=O)(=O)N3CCC(C(=O)NCc4ccccn4)CC3)ccc2N1 returned VP16 counter inconclusive, Luc counter 4% and RORgamma inh 13µM*.
For Cc1ccc(S(=O)(=O)N2CCOCC2)cc1NC(=O)COC(=O)CNC(=O)c1ccc(Cl)cc1Cl the results were VP16 counter -3% and RORgamma inh 5%.
Screening O=C(NC1=NCCS1)c1cccc(OC(F)F)c1 returned VP16 counter -29%, Luc counter -3% and RORgamma inh 11µM*.
O=C(CSc1nnc(NC(=O)c2ccccc2F)s1)NC1CC1 was read as VP16 counter -3% and RORgamma inh 5%.
For COc1ccc(S(=O)(=O)NCC(=O)N(Cc2ccco2)C(C(=O)NC(C)(C)C)C(C)C)cc1 (centres undefined) the results were VP16 counter 0% and RORgamma inh -3%.
For CCc1cc(C(=O)NNC(=O)CCN2CCN(c3ccccc3)CC2)sc1C the results were VP16 counter -4% and RORgamma inh -9%.
Screening CC(=O)Nc1ccc(N2C(=O)CC(c3ccccc3)CC2=O)cc1 returned VP16 counter -9%, Luc counter 2% and RORgamma inh 21%.
`COC(=O)c1sc(=S)sc1C(=O)OC` gave VP16 counter inconclusive, Luc counter 9% and RORgamma inh 14µM*.
`C=C1C(=O)O[C@@H]2C3OC3(C)CC/C=C(\C)CC[C@@H]12` (some centres undefined) gave VP16 counter 28µM*, Luc counter 0% and RORgamma inh inconclusive.
`CCOC(=O)c1c(N)sc2c1CCC(C)C2` (centres undefined) gave VP16 counter -22%, Luc counter -3% and RORgamma inh -24%.
For O=S(=O)(Nc1ncccn1)c1cc(Cl)ccc1Cl the results were VP16 counter 1% and RORgamma inh -19%.
Screening CCCCCNC(=O)C1CCC(Cn2c(=S)[nH]c3ccccc3c2=O)CC1 (centres undefined) returned VP16 counter -3%, Luc counter 1% and RORgamma inh 2%.
Screening Cc1ccc(NC(=O)c2cc(S(=O)(=O)N3CCOCC3)cn2C)cc1Cl returned VP16 counter -2% and RORgamma inh inconclusive.
For Cc1ccccc1NC(=S)N1CCOCC1 the results were VP16 counter -9%, Luc counter -2% and RORgamma inh -6%.
`COc1ccccc1CCNC(=O)c1cc(-c2ccccn2)nc2ccc(Br)cc12` gave VP16 counter -5%, Luc counter -1% and RORgamma inh -1%.
O=C(O)c1ccc2c(c1)C(=O)N(CCc1ccc(O)cc1)C2=O was read as VP16 counter 3% and RORgamma inh -3%.
For CCCCn1c(CN2CCN(c3cccc(Cl)c3)CC2)nc2c1c(=O)n(C)c(=O)n2C the results were VP16 counter -11%, Luc counter -1% and RORgamma inh 5%.
For Cc1ccc(/C=C2\SC(=S)N(CCCC(=O)Nc3cc(C)on3)C2=O)cc1 the results were VP16 counter inconclusive and RORgamma inh 0.79µM*.
`COc1ccccc1OCCN1CSC(=S)N(C)C1` gave VP16 counter inconclusive, Luc counter -4% and RORgamma inh inconclusive.
Screening COc1ncnc2sc(-c3ccccc3)cc12 returned VP16 counter -1%, Luc counter 10µM* and RORgamma inh 23%.
O=C(c1ccc(S(=O)(=O)N2CCCCC2)cc1)N1CCN(CCN2C(=O)c3cccc4cccc(c34)C2=O)CC1 was read as VP16 counter inconclusive, Luc counter 0% and RORgamma inh 16%.
For COc1cccc(NC(=S)NNC(=O)c2c([N+](=O)[O-])c(C)nn2C)c1 the results were VP16 counter inconclusive, Luc counter 5% and RORgamma inh 2.5µM*.
`CC(=O)N(c1ccc(Cl)cc1)c1cn(C(C)=O)c2ccccc12` gave VP16 counter -7%, Luc counter 0% and RORgamma inh 28%.
Screening Cc1cc(NC(=O)c2ccc(Cl)cc2Cl)no1 returned VP16 counter -14% and RORgamma inh 30%[1.91 µM].
`CCOc1ccccc1CNC(=O)c1ccc2c(c1)N(CC)CCS2` gave VP16 counter -5% and RORgamma inh 31%.
`CC(=O)N(C)c1ccc(C(O)(C(F)(F)F)C(F)(F)F)cc1` gave VP16 counter -12%, Luc counter -1% and RORgamma inh 13µM*.
O=C(Oc1ccccc1)c1cccc2cccnc12 was read as VP16 counter 4µM*, Luc counter -1% and RORgamma inh 2.5µM*.
COc1ccc([N+](=O)[O-])cc1NC(=S)NC(C)=O was read as VP16 counter 2%, Luc counter -2% and RORgamma inh -9%.
Screening N#C/C(=C/c1ccc(N2CCCCCC2)o1)c1ccc(Cl)cc1 returned VP16 counter 7.1µM*, Luc counter -3% and RORgamma inh 7.1µM*.
For CC(C)c1ccccc1NC(=S)NN(Cc1ccccc1)c1ccccc1 the results were VP16 counter inconclusive, Luc counter -3% and RORgamma inh 2.2µM*.

Assay outcomes as filed in PubChem BioAssay.
